In PubChem BioAssay AID1159580 (chemical genetic matrix, 2015):
Among all 5,500 compounds or so, about 2,000 (36%) were called active. Inconclusive results (about 18%) are left out. This is one part of the list. Unmarked numbers belong to inactive results. Rule as the data show it: active = normalized growth mostly below about 0.91 (no sharp cut-off); inconclusive = no clear call, values can overlap the other calls; inactive = mostly above about 0.92.

Experiment: chemical genetic growth profiling, strain panel (AID 1159580);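 also: tested at 20 µM; growth read once vehicle control cultures reached saturation at 30 °C; 1 = growth at the plate median or of vehicle wells; lower values mean less growth of the strain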
Conditions: S. cerevisiae deletion strains, growth OD

Q: Which normalized growth (locus YAL021C, strain ccr4, hits give low values) does the source give for `O=C1[O][Bi][O]c2ccccc21` here?
A: Its normalized growth is 1.06.

Q: And the normalized growth (locus YAL026C, strain drs2, hits give low values)?
A: The normalized growth was 1.05.

Q: And the normalized growth (locus YAL030W, strain snc1, hits give low values)?
A: The normalized growth was 0.972.

Q: And the normalized growth (locus YBL061C, strain skt5, hits give low values)?
A: The normalized growth was 1.04.

Q: And the normalized growth (locus YBR009C, strain hhf1, hits give low values)?
A: Its normalized growth is 0.981.

Q: What about the normalized growth (locus YBR023C, strain chs3, hits give low values) of the same compound?
A: The normalized growth was 1.05.

Q: What about the normalized growth (locus YBR171W, strain sec66, hits give low values) of the same compound?
A: Its normalized growth is 1.07.

Q: And the normalized growth (locus YBR231C, strain swc5, hits give low values)?
A: The normalized growth was 1.02.

Q: What about the normalized growth (locus YBR279W, strain paf1, hits give low values) of the same compound?
A: The normalized growth was 0.932.

Q: And the normalized growth (locus YCL011C, strain gbp2, hits give low values)?
A: Its normalized growth is 0.966.

Q: What about the normalized growth (locus YCL016C, strain dcc1, hits give low values) of the same compound?
A: Its normalized growth is 1.04.

Q: What about the normalized growth (locus YCL061C, strain MRC1, hits give low values) of the same compound?
A: Its normalized growth is 1.05.

Q: And the normalized growth (locus YCL069W, strain vba3, hits give low values)?
A: The normalized growth was 1.06.

Q: And the normalized growth (locus YCR088W, strain abp1, hits give low values)?
A: The normalized growth was 1.07.

Q: And the normalized growth (locus YDL005C, strain med2, hits give low values)?
A: The normalized growth was 1.05.

Q: What about the normalized growth (locus YDL040C, strain nat1, hits give low values) of the same compound?
A: The normalized growth was 1.03.

Q: And the normalized growth (locus YDR001C, strain nth1, hits give low values)?
A: The normalized growth was 1.03.

Q: What about the normalized growth (locus YDR069C, strain doa4, hits give low values) of the same compound?
A: The normalized growth was 0.944.

Q: And the normalized growth (locus YDR137W, strain rgp1, hits give low values)?
A: Its normalized growth is 1.

Q: And the normalized growth (locus YDR159W, strain sac3, hits give low values)?
A: Its normalized growth is 0.954.

Q: What about the normalized growth (locus YDR195W, strain ref2) of the same compound?
A: The normalized growth was 1.3 [resistant] (active).

Q: And the normalized growth (locus YDR297W, strain sur2, hits give low values)?
A: The normalized growth was 0.94.

Q: What about the normalized growth (locus YDR334W, strain swr1, hits give low values) of the same compound?
A: The normalized growth was 1.05.

Q: And the normalized growth (locus YDR335W, strain msn5, hits give low values)?
A: The normalized growth was 1.04.

Q: What about the normalized growth (locus YDR392W, strain spt3, hits give low values) of the same compound?
A: Its normalized growth is 1.03.

Q: What about the normalized growth (locus YEL003W, strain gim4, hits give low values) of the same compound?
A: The normalized growth was 1.03.

Q: And the normalized growth (locus YEL037C, strain rad23, hits give low values)?
A: The normalized growth was 1.03.

Q: What about the normalized growth (locus YEL061C, strain CIN8 (second series), hits give low values) of the same compound?
A: Its normalized growth is 1.02.

Q: And the normalized growth (locus YER015W, strain faa2, hits give low values)?
A: The normalized growth was 0.951.

Q: And the normalized growth (locus YER016W, strain bim1, hits give low values)?
A: The normalized growth was 1.05.

Q: And the normalized growth (locus YER111C, strain swi4, hits give low values)?
A: Its normalized growth is 1.02.

Q: What about the normalized growth (locus YER155C, strain BEM2 (second series), hits give low values) of the same compound?
A: The normalized growth was 0.997.

Q: What about the normalized growth (locus YFR010W, strain ubp6, hits give low values) of the same compound?
A: Its normalized growth is 1.11 [resistant] (active).

Q: And the normalized growth (locus YGL167C, strain pmr1, hits give low values)?
A: Its normalized growth is 1.03.

Q: What about the normalized growth (locus YGL173C, strain kem1, hits give low values) of the same compound?
A: Its normalized growth is 0.416 (active).

Q: And the normalized growth (locus YGL227W, strain vid30, hits give low values)?
A: The normalized growth was 1.05.

Q: What about the normalized growth (locus YGL240W, strain doc1, hits give low values) of the same compound?
A: Its normalized growth is 1.13 [resistant] (active).

Q: What about the normalized growth (locus YGL253W, strain hxk2, hits give low values) of the same compound?
A: Its normalized growth is 1.05.

Q: And the normalized growth (locus YHR013C, strain ard1, hits give low values)?
A: The normalized growth was 1.02.

Q: What about the normalized growth (locus YHR027C, strain rpn1, hits give low values) of the same compound?
A: Its normalized growth is 0.904 (active).

Q: And the normalized growth (locus YHR030C, strain SLT2, hits give low values)?
A: Its normalized growth is 0.996.

Q: And the normalized growth (locus YHR079C, strain IRE1, hits give low values)?
A: The normalized growth was 0.985.

Q: And the normalized growth (locus YHR142W, strain chs7, hits give low values)?
A: Its normalized growth is 1.08.

Q: What about the normalized growth (locus YJL092W, strain hpr5, hits give low values) of the same compound?
A: Its normalized growth is 1.06.

Q: What about the normalized growth (locus YJL095W, strain BCK1 (second series), hits give low values) of the same compound?
A: The normalized growth was 0.914 (active).

Q: And the normalized growth (locus YJL095W, strain BCK1, hits give low values)?
A: The normalized growth was 1.02.

Q: What about the normalized growth (locus YJL115W, strain asf1, hits give low values) of the same compound?
A: The normalized growth was 1.03.

Q: And the normalized growth (locus YJL129C, strain trk1, hits give low values)?
A: The normalized growth was 1.05.

Q: What about the normalized growth (locus YJL154C, strain vps35, hits give low values) of the same compound?
A: Its normalized growth is 1.04.

Q: And the normalized growth (locus YJL164C, strain tpk1, hits give low values)?
A: Its normalized growth is 0.732 (active).

Q: What about the normalized growth (locus YJL166W, strain qcr8, hits give low values) of the same compound?
A: The normalized growth was 0.937.

Q: And the normalized growth (locus YJR066W, strain TOR1, hits give low values)?
A: Its normalized growth is 0.925.

Q: And the normalized growth (locus YKL160W, strain elf1, hits give low values)?
A: The normalized growth was 0.996.

Q: And the normalized growth (locus YKR026C, strain gcn3, hits give low values)?
A: The normalized growth was 1.05.

Q: And the normalized growth (locus YKR091W, strain srl3, hits give low values)?
A: The normalized growth was 1.04.

Q: What about the normalized growth (locus YLL001W, strain dnm1, hits give low values) of the same compound?
A: The normalized growth was 1.04.

Q: And the normalized growth (locus YLL026W, hits give low values)?
A: The normalized growth was 1.01.

Q: And the normalized growth (locus YLL041C, strain sdh2, hits give low values)?
A: The normalized growth was 1.04.

Q: And the normalized growth (locus YLR027C, strain aat2, hits give low values)?
A: Its normalized growth is 1.04.

Q: And the normalized growth (locus YLR113W, strain HOG1, hits give low values)?
A: The normalized growth was 1.06.

Q: And the normalized growth (locus YLR221C, strain rsa3, hits give low values)?
A: The normalized growth was 1.02.

Q: What about the normalized growth (locus YLR258W, strain gsy2, hits give low values) of the same compound?
A: The normalized growth was 1.02.

Q: What about the normalized growth (locus YLR262C, strain YPT6 (second series), hits give low values) of the same compound?
A: The normalized growth was 1.06.

Q: And the normalized growth (locus YLR320W, strain mms22, hits give low values)?
A: Its normalized growth is 1.03.

Q: And the normalized growth (locus YLR342W, strain FKS1, hits give low values)?
A: Its normalized growth is 1.01.

Q: And the normalized growth (locus YLR357W, strain rsc2, hits give low values)?
A: The normalized growth was 1.

Q: And the normalized growth (locus YLR370C, strain arc18, hits give low values)?
A: The normalized growth was 1.06.

Q: And the normalized growth (locus YLR384C, strain iki3, hits give low values)?
A: The normalized growth was 1.01.

Q: What about the normalized growth (locus YML120C, strain ndi1, hits give low values) of the same compound?
A: The normalized growth was 1.03.

Q: What about the normalized growth (locus YMR058W, strain fet3, hits give low values) of the same compound?
A: The normalized growth was 0.851 (active).

Q: What about the normalized growth (locus YMR125W, strain sto1, hits give low values) of the same compound?
A: Its normalized growth is 1.04.

Q: And the normalized growth (locus YMR129W, hits give low values)?
A: Its normalized growth is 0.96.

Q: What about the normalized growth (locus YMR205C, strain PFK2, hits give low values) of the same compound?
A: The normalized growth was 0.985.

Q: What about the normalized growth (locus YMR231W, strain pep5, hits give low values) of the same compound?
A: The normalized growth was 1.02.

Q: What about the normalized growth (locus YNL071W, strain lat1, hits give low values) of the same compound?
A: Its normalized growth is 1.03.

Q: And the normalized growth (locus YNL183C, strain NPR1, hits give low values)?
A: Its normalized growth is 0.936.

Q: What about the normalized growth (locus YNL209W, strain ssb2, hits give low values) of the same compound?
A: The normalized growth was 0.923 (active).

Q: What about the normalized growth (locus YNL248C, strain rpa49, hits give low values) of the same compound?
A: The normalized growth was 1.07.

Q: What about the normalized growth (locus YNL322C, strain KRE1 (second series), hits give low values) of the same compound?
A: Its normalized growth is 1.05.

Q: And the normalized growth (locus YNR049C, strain mso1, hits give low values)?
A: The normalized growth was 1.05.

Q: And the normalized growth (locus YOR001W, strain rrp6, hits give low values)?
A: Its normalized growth is 1.06.

Q: What about the normalized growth (locus YOR070C, strain gyp1, hits give low values) of the same compound?
A: The normalized growth was 1.03.

Q: And the normalized growth (locus YOR080W, strain dia2, hits give low values)?
A: The normalized growth was 1.05.

Q: And the normalized growth (locus YOR083W, strain WHI5, hits give low values)?
A: The normalized growth was 1.03.

Q: And the normalized growth (locus YOR106W, strain vam3, hits give low values)?
A: Its normalized growth is 0.861 (active).

Q: What about the normalized growth (locus YOR231W, strain MKK1, hits give low values) of the same compound?
A: Its normalized growth is 1.02.

Q: And the normalized growth (locus YOR265W, strain rbl2, hits give low values)?
A: The normalized growth was 1.04.

Q: What about the normalized growth (locus YOR270C, strain vph1, hits give low values) of the same compound?
A: The normalized growth was 1.35 [resistant] (active).

Q: And the normalized growth (locus YOR290C, strain snf2, hits give low values)?
A: Its normalized growth is 1.01.

Q: What about the normalized growth (locus YPL051W, strain arl3, hits give low values) of the same compound?
A: The normalized growth was 0.945.

Q: And the normalized growth (locus YPL078C, strain atp4, hits give low values)?
A: Its normalized growth is 1.04.

Q: What about the normalized growth (locus YPL106C, strain sse1, hits give low values) of the same compound?
A: Its normalized growth is 1.

Q: And the normalized growth (locus YPL240C, strain hsp82, hits give low values)?
A: Its normalized growth is 1.02.

Q: And the normalized growth (locus YPL256C, strain CLN2, hits give low values)?
A: Its normalized growth is 1.
